Laboratory results reported in PubChem BioAssay (NCI).
About 79,000 compounds went through this panel and 15% of them were active in at least one assay; those are over-represented in the sample as a whole. Cut-off read from the data, not from the text of the source: active = growth inhibition above about 70%; inactive = the rest.

Assays:
[1] = NCI Yeast Anticancer Drug Screen. Data for the rad50 strain (AID 155);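 note: 0% = growth of vehicle-only cultures of the same strain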; conditions: S. cerevisiae rad50 strain growth inhibition; at 50.0 µM; hits give high values
Procedure, shortened: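 A DNA repair-deficient yeast mutant serves as the test organism; compound-induced growth inhibition is calculated against vehicle-treated cells.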

[2] = NCI Yeast Anticancer Drug Screen. Data for the mec2-1 strain (AID 157); conditions: S. cerevisiae mec2-1 strain, at 50.0 µM, hits give high values
Procedure, shortened: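 Mutant yeast (mec2-1) grown with compound; growth inhibition relative to vehicle control reported.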

[3] = NCI Yeast Anticancer Drug Screen. Data for the sgs1 mgt1 strain (AID 161);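 note: 0% = growth of cultures given vehicle only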; conditions: S. cerevisiae sgs1 mgt1 strain, at 50.0 µM, hits give high values
Procedure, shortened: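 Percent growth inhibition was derived by comparing compound-exposed mutant yeast with vehicle-exposed cultures. The strain carries alterations in DNA damage repair.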

[4] = NCI Yeast Anticancer Drug Screen. Data for the cln2 rad14 strain (AID 165);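 note: 0% = growth equal to vehicle treated cultures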; conditions: S. cerevisiae cln2 rad14 strain, at 50.0 µM, hits give high values
Procedure, shortened: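 Readout is yeast growth inhibition versus vehicle-treated controls, using a strain with cln2 and rad14 alterations exposed to compound.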

[5] = NCI Yeast Anticancer Drug Screen. Data for the bub3 strain (AID 167); conditions: S. cerevisiae bub3 mutant strain, at 50.0 µM, hits give high values
Procedure, shortened: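 Inhibition values come from growth of compound-treated mutant yeast normalised to vehicle-treated controls.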

[6] = NCI Yeast Anticancer Drug Screen. Data for the mlh1 rad18 strain (AID 175); conditions: S. cerevisiae mlh1 rad18 strain growth inhibition; at 50.0 µM; hits give high values
Procedure, shortened: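 Genetically defined yeast (DNA repair-deficient) exposed to compounds; growth inhibition determined relative to vehicle.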

Measured: growth inhibition

C=CCC1(C)C=C(C)C(=O)C(C)=C1
inactive: [1] -6.05% | [2] -7% | [3] 18.6% | [4] 2.55% | [5] 16.2% | [6] 15.1%

CC[C@H](O)[C@H](C)C=C1SCCCS1
inactive: [1] -14.3% | [2] -42.2% | [3] 19.9% | [4] 25.1% | [5] -43.8% | [6] -43.6%

COc1ccc2[nH]c(C)cc2c1CN
inactive: [1] -0.65% | [2] -14.3% | [3] 15.1% | [4] -24.9% | [5] -20.2% | [6] 26.4%

CCCCCCCCCCCCCCOc1ccc(OCCCCCCCCC)cc1
inactive: [1] 38.4% | [2] -14.9% | [3] 24.1% | [4] -13.8% | [5] 3.4% | [6] -13.9%

COC(=O)C1=C(C(=O)OC)SC(=CC#CC=C2SC(C(=O)OC)=C(C(=O)OC)S2)S1
inactive: [1] 9.5% | [2] -3.35% | [3] 9.45% | [4] -59.7% | [5] -12.8% | [6] 1.6%

O=C(O)/C=C/C(=O)N1Cc2cc3ccccc3nc2C1
inactive: [1] -5.75% | [2] -31.1% | [3] -45.8% | [4] -28.1% | [5] -56.2% | [6] -13.7%

CCc1cccc(CC)c1N=C(NC(=O)c1ccc(Br)cc1)SC
inactive: [1] -17.6% | [2] -16.5% | [3] -4.7% | [4] -6.75% | [5] -17.1% | [6] -5.65%

CN(C)C1=CC(=S)NC2CCCCC12 (stereo not given)
inactive: [1] 4.1% | [2] -4.7% | [3] 10.6% | [4] 2.05% | [5] -10.1% | [6] 22.1%

COc1ccc2c(c1)CN(C)c1ccc(OC)cc1CN2C
inactive: [1] 10.7% | [2] -18.6% | [3] 12.2% | [4] 12.4% | [5] 12.5% | [6] 24.6%

O=[N+]([O-])c1ccc(N/N=C/c2ccccc2Cl)cc1
inactive: [1] 8% | [2] 12.4% | [3] 26.4% | [4] -1.3% | [5] 36.4% | [6] 31.4%

O=C1C(OCc2ccccc2)=C(c2ccccc2)C(=O)N1c1ccccc1
inactive: [1] -1.75% | [2] -13.2% | [3] 2.2% | [4] 24.8% | [5] -11.6% | [6] -9.75%

CCSc1nc(Cl)nc2c1cnn2C
inactive: [1] 7.95% | [2] -2.15% | [3] 8.05% | [4] 4.1% | [5] 24.9% | [6] 5.4%

O=c1oc(=O)c2c1ccc1c2cc2ccc3cccc4ccc1c2c34
inactive: [1] -17.9% | [2] -10.4% | [3] -8.2% | [4] -35.1% | [5] -11.2% | [6] -11.1%

O=c1oc(-c2ccccc2)c(-c2ccccc2)o1
inactive: [1] 43% | [2] 22.8% | [3] 21.9% | [4] -46.8% | [5] 45.6% | [6] 46.4%

CC(C)=Cc1cc(CCC/C(C)=C/Cc2c(O)cc(C)c(C(=O)O)c2O)co1
inactive: [1] -9% | [2] -25.9% | [3] -1.75% | [4] -6.55% | [5] -18.9% | [6] -15.2%

CCOC(O)(NC(=O)C(C(F)(F)F)C(F)(F)F)C(F)(F)F (stereo not given)
inactive: [1] 6.05% | [2] -18.1% | [3] -33.4% | [4] -9.45% | [5] -12.4% | [6] -26.9%

N#CC1(C#N)CC1(C#N)C#N
inactive: [1] 7.9% | [2] 16.4% | [3] -1.75% | [4] 27.1% | [5] 12.7% | [6] 15.2%

CN(C)NC1=C([N+](=O)[O-])C=NN(c2ccccc2)C1
inactive: [1] 15% | [2] -1.15% | [3] 13.4% | [4] 19.4% | [5] 22.1% | [6] 51.6%

CN(C)CCNC(=O)Cn1cc([N+](=O)[O-])c(=O)c2ccccc21
inactive: [1] -12.9% | [2] -13.1% | [3] -8.8% | [4] 18.9% | [5] -7.2% | [6] -31.1%

Cc1ccc(S(=O)(=O)Oc2c(Cl)c(Cl)c(Cl)c(Cl)c2Cl)cc1
inactive: [1] -9.5% | [2] -10.1% | [3] 2.2% | [4] -15.3% | [5] 9.5% | [6] 5%

COc1cc(C=Nc2ccc3c(c2)OCO3)ccc1OC(=O)c1ccccc1
inactive: [1] 5.3% | [2] 7.6% | [3] 8.35% | [4] 8.25% | [5] 12.9% | [6] -5.5%

O=C1C(=O)N(c2ccc(Cl)cc2Cl)C(=O)C(=O)C1c1nc2ccccc2s1
inactive: [1] 43.1% | [2] 29.7% | [3] 4% | [4] 24.2% | [5] 25.6% | [6] 29%

Nc1nc(-c2ccccc2)nc2nc[nH]c12
inactive: [1] 8.75% | [2] -3.9% | [3] -20.3% | [4] -2.2% | [5] 0.85% | [6] 5.85%

N#CC(Nc1ccccc1)c1ccc(C(C#N)Nc2ccccc2)cc1 (stereo not given)
inactive: [1] 3.2% | [2] 8.2% | [3] -45.2% | [4] -21.1% | [5] -16.2% | [6] -34.2%

COc1ccccc1C(=O)N(C)c1ccc(Cl)c(C(=O)OC(C)C)c1
inactive: [1] 30.9% | [2] 24.7% | [3] 46.4% | [4] 37.7% | [5] 44.5% | [6] 6.85%

Cc1cccc(C)c1NC(=O)C(=O)C(C(=O)c1ccccc1-c1ccccc1)C1OC(=O)c2ccccc21 (stereo not given)
inactive: [1] 26.6% | [2] 15.4% | [3] 12.2% | [4] -29.6% | [5] 2.2% | [6] 23.6%

COC(=O)C1CCC[P+]1(C)C (stereo not given)
inactive: [1] 47.1% | [2] 41.7% | [3] 45.8% | [4] 13.8% | [5] 56.5% | [6] 38.5%

CCOc1ccccc1NC(=O)/C=C1\NC(=O)CS1
inactive: [1] -8.55% | [2] -14.4% | [3] 27.2% | [4] 11.3% | [5] -5.65% | [6] 40.4%

CN(C)C/C=C(/c1ccc(Br)cc1)c1cccnc1
inactive: [1] -5.75% | [2] -16% | [3] -3.7% | [4] -20.4% | [5] -12.6% | [6] 1.65%

Nc1ncnc2c1ncn2C1CCC(COS(N)(=O)=O)C1 (stereo not given)
inactive: [1] 4.3% | [2] 3.65% | [3] 5% | [4] -6.7% | [5] 4.2% | [6] 15.4%

CCO/C=N\c1c(C#N)c(CC#N)nn1C
inactive: [1] -3.55% | [2] -12% | [3] -8.65% | [4] -27.9% | [5] -1.75% | [6] -13.4%

Nc1ccc(N(C(=O)c2ccccc2)C(=O)c2ccccc2)c(-c2ccccc2)c1
inactive: [1] 19.9% | [2] 8.95% | [3] 6.15% | [4] 3.35% | [5] 11.1% | [6] 22.9%

CC(=O)OCC1OC(n2ccc(NC(=O)Nc3ccn(C4OC(COC(C)=O)C(OC(C)=O)C4OC(C)=O)c(=O)n3)nc2=O)C(OC(C)=O)C1OC(C)=O (stereo not given)
inactive: [1] -2.25% | [2] -11.1% | [3] 8.25% | [4] -5.35% | [5] -2.25% | [6] 10.9%

Cc1ccc(C2OC(=O)C(=O)C2=O)cc1 (stereo not given)
inactive: [1] -35.9% | [2] -21.4% | [3] -23.2% | [4] -21.6% | [5] -32% | [6] -3.35%

CCOc1ccc2c(c1)C(C)(C)CCC2(C)C
inactive: [1] 3.55% | [2] -7.75% | [3] -5.9% | [4] -38.5% | [5] 1.4% | [6] 6.05%

CC(=NNC(=S)Nc1ccccc1)c1cccc(C(C)=NNC(=S)Nc2ccccc2)n1
inactive: [1] -7.4% | [2] -7.55% | [3] -0.8% | [4] 2.65% | [5] -2.3% | [6] 6.4%

Cc1cccc(N=C2NC(=O)C(CC(=O)Nc3ccc(Cl)cc3C)S2)c1 (stereo not given)
inactive: [1] 0.05% | [2] -1.9% | [3] 1.95% | [4] 3.55% | [5] 8.15% | [6] 3%

O=C1C(n2ccc(=O)[nH]c2=O)CCN1CCCl (stereo not given)
inactive: [1] 0.2% | [2] 1.35% | [3] 2.65% | [4] -23.5% | [5] 14.1% | [6] 12.5%

CCOC(=O)C(NC(=O)OCc1ccccc1)C(=O)O (stereo not given)
inactive: [1] -22.9% | [2] -27.4% | [3] -14.3% | [4] 7.7% | [5] 5.35% | [6] -14.7%

CCOC(=O)Cc1nc2sc3c(c2c(=O)[nH]1)CCCC3
inactive: [1] 10.4% | [2] 1.8% | [3] 22.4% | [4] -0.9% | [5] 3.9% | [6] 17.2%
